According to PubChem BioAssay:
Inconclusive results are not listed. Active and inactive are the calls of the source. Unless noted, how the calls were made is not given here.

Assays:
[1] = yeast TOR pathway RPL19A-GFP modulators, primary screen, cell-based, S. cerevisiae, multiplex flow cytometry (AID 1862; in the data active means percent of DMSO control GFP below about 86%;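 further: lower values mimic rapamycin by blocking the RPL19A rise seen in DMSO cells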); conditions: S. cerevisiae RPL19A-GFP strain, flow cytometry fluorescence, 3 h; at 10 µM; stronger effect = lower value
[2] = modulators of CIT2-GFP expression in yeast, primary screen, S. cerevisiae, GFP fusion, multiplex flow cytometry (AID 1870;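 active means percent response above a set limit, the screen-wide mean plus 3 SD, cut at about 130% in these data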;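 further: barcoded CIT2-GFP strain pooled with four other GFP strains with rapamycin as positive control; median GFP fluorescence per well over plate mean of DMSO wells so 100% = DMSO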); conditions: 3 h, at 10 µM, stronger effect = higher value
[3] = modulators of LAP4-GFP expression in yeast, primary screen, S. cerevisiae, multiplex flow cytometry (AID 1873;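 active means GFP signal, as percent of the solvent control, above the screen mean plus 3 SD, about 149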); conditions: 3 h, at 10 µM, stronger effect = higher value
[4] = inhibitors of CD8+ T cell-vesicle binding, pilot screen, LFA-1/ICAM-1 modulator project, MLPCN validation set, flow cytometry (AID 2523;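 active means response below a set limit, under 55% cells CD8-positive and vesicle-bound, and CD8 cells' 90th-percentile brightness under 279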;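 on vesicle binding response: mean PE anti-B7-1 fluorescence of CD8+ cells relative to row control; 100% = QL9-loaded vesicles with DMSO vehicle in the same plate row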); conditions: 2C mouse CD8+ T cells, at 7 µM, stronger effect = lower value; double positive events: measured here: CD8+/vesicle+ event percentage
[5] = target: Integrin beta-1 (Homo sapiens) + Integrin alpha-4 (Homo sapiens) (UniProt P13612+P05556); assay: inhibition of HUTS-21 binding to VLA-4, pilot screen, VLA-4 allosteric modulator project, U937 cells, HUTS-21 mAb, flow cytometry, validation set (AID 2674;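 active means inhibition above 50%, about 3 SD of the validation set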;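 further: antibody binding induced by the VLA-4 ligand LDV present at three times its Kd; 0% = LDV ligand with antibody and no compound and 100% = antibody without LDV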); conditions: HUTS-21 LIBS mAb binding, at 6.7 µM, stronger effect = higher value
[6] = superoxide lowering in aged yeast cells, pilot screen, validation compound set (AID 2706;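 active means superoxide response below 65% of plate, a cut near 3 SD across the whole screen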;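 further: yeast exposed to compound for one week at 30 degrees C before staining; 100% = mean of all compound wells on the same plate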); conditions: S. cerevisiae aging, superoxide DHE fluorescence; at 10 µM; stronger effect = lower value
[7] = target: Beta-adrenergic receptor kinase 1 (Homo sapiens) (UniProt P25098); assay: GRK2 binders displacing RNA aptamer, biochemical, validation, human GRK2, bead flow cytometry (AID 488806;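 active means aptamer binding inhibition above 30%, about 3 SD of noise from non-fluorescent compounds; inactive means inhibition at or below 30%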); conditions: bead-bound GRK2, FAM-aptamer displacement, at 10 µM, stronger effect = higher value
[8] = target: AP-2 complex subunit beta (Homo sapiens) (UniProt P63010); assay: inhibitors of arrestin peptide binding to AP2, pilot screen, biochemical, validation set, GST-AP2 beads, flow cytometry (AID 504541;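 active means inhibition above 54%, about 3 SD of non-fluorescent compounds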;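 further: AP2 carries R879A mutation and is captured from E. coli lysate; bead-bound FITC arrestin peptide fluorescence measuring arrestin peptide binding to AP2; 0% = DMSO wells and 100% = excess unlabeled arrestin peptide control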); conditions: FITC arrestin peptide, at 10 µM, stronger effect = higher value
[9] = yeast V-ATPase proton transport modulators, S. cerevisiae, pHLuorin, HTS validation (AID 504600; in the data active means response above about 15%;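 further: plate controls were DMSO for no effect and reference compound for full effect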); conditions: S. cerevisiae pHLuorin cytosolic pH, at 10 µM, stronger effect = higher value
[10] = tested on: anti-desmoglein-3 scFv antibody binding to human DSG3; assay: inhibitors of anti-DSG3 scFv binding to DSG3, pilot screen, biochemical, validation compound set, bead-based, flow cytometry (AID 588368;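 active means binding below the plate cutoff, the plate median minus 3 SD, with a reading above zero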;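 further: signal is the median channel fluorescence of bead-bound GFP antibody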); conditions: Protein G beads, DSG3-Fc, scFv-GFP binding, at 10 µM, stronger effect = lower value
[11] = tested on: Botulinum neurotoxin type F light chain protease (Clostridium botulinum); assay: Botulinum neurotoxin type F light chain protease inhibition, multiplex microsphere flow cytometry, validation set (AID 588459); conditions: multiplex microsphere protease substrate cleavage assay, at 10 µM, stronger effect = higher value
[12] = target: Botulinum neurotoxin type A (Clostridium botulinum) (UniProt P0DPI0); assay: BoNT/A light chain protease inhibitors, biochemical, multiplex microsphere flow cytometry, validation set (AID 588460); conditions: at 10 µM, stronger effect = higher value
[13] = target: Lethal factor (Bacillus anthracis) (UniProt P15917); assay: Lethal factor protease inhibitors, Bacillus anthracis, multiplex microsphere cleavage assay, validation set (AID 588461); conditions: flow cytometry, at 10 µM, stronger effect = higher value
[14] = inhibitors of fungal efflux pumps CDR1, CDR2, MDR1, pilot screen, validation compound set, multiplex, phenotypic (AID 588506;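 active means efflux inhibition above 0.42, the validation set average plus 4 SD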;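 further: Nile Red retained in cells so higher fluorescence means more efflux inhibition; 0 = negative control wells and 1 = enniatin B 25 µM full block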); conditions: S. cerevisiae pump-expressing triplex, Nile Red efflux flow cytometry; at 10 µM; stronger effect = higher value
[15] = target: ATP-binding cassette sub-family B member 6 (Homo sapiens) (UniProt Q9NP58); assay: ABCB6 transporter inhibitors, pilot screen, K562-ABCB6 cells, flow cytometry, validation set (AID 588550;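 active means inhibition above the screen-wide mean plus 3 SD, about 51%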;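 further: 0% = DMSO wells and 100% = benzethonium chloride 70 µM positive control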); conditions: K562-ABCB6 porphyrin accumulation, 1 h, at 10 µM, stronger effect = higher value
[16] = promoters of myeloid differentiation in arrested cells, primary screen, cell-based, GFP/MAC1 double positive, flow cytometry, validation set (AID 588685;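 active means differentiation response of at least 50%, scaled between solvent and reference control, from cells with both markers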;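 further: compound exposure lasts four days before antibody staining and flow analysis; 0% = DMSO wells and 100% = 5 µM fulvestrant positive control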); conditions: ER-HoxA9 marrow cells, stronger effect = higher value
[17] = target: Beta-2 adrenergic receptor (Homo sapiens) (UniProt P07550); assay: beta2AR agonists driving receptor internalization, pilot screen, cell-based, FAP fluorogen, flow cytometry, validation set (AID 504459;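 active means percent response above 42, roughly 3 SD of non-fluorescent test compounds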;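 further: agonist-driven loss of surface beta2AR via internalization measured by FAP dye flow cytometry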); conditions: Am2.2-beta2AR cells, FAP surface receptor flow cytometry; at 10 µM; stronger effect = higher value
[18] = RPL19A-GFP modulators, yeast TOR pathway, confirmation, cell-based, S. cerevisiae, flow cytometry, cherry picks, mother/daughter gates (AID 2270;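 active means GFP response below 50% of the DMSO control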); conditions: S. cerevisiae RPL19A-GFP strain, 3 h, at 10 µM, stronger effect = lower value, 100 = same GFP as DMSO wells
[19] = LAP4-GFP expression modulators in yeast, confirmation, cell-based, cherry picks, flow cytometry, mother/daughter gates (AID 2271;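 active means GFP response above 150% of the DMSO control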;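 further: ratio of sample to DMSO plate mean so 100% equals DMSO level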); conditions: S. cerevisiae LAP4-GFP strain, 3 h, at 10 µM, stronger effect = higher value
[20] = modulators of CIT2-GFP expression in yeast, confirmation, S. cerevisiae, GFP fusion, cherry picks, mother/daughter gates (AID 2274;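 active means GFP response above 150% of the DMSO level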); conditions: S. cerevisiae CIT2-GFP strain, flow cytometry, 3 h, at 10 µM, stronger effect = higher value
[21] = measured here: daughter cell gate
[22] = measured here: mother cell gate

Beta-adrenergic receptor kinase 1 (Homo sapiens), sequence (P25098 whole entry, looked up): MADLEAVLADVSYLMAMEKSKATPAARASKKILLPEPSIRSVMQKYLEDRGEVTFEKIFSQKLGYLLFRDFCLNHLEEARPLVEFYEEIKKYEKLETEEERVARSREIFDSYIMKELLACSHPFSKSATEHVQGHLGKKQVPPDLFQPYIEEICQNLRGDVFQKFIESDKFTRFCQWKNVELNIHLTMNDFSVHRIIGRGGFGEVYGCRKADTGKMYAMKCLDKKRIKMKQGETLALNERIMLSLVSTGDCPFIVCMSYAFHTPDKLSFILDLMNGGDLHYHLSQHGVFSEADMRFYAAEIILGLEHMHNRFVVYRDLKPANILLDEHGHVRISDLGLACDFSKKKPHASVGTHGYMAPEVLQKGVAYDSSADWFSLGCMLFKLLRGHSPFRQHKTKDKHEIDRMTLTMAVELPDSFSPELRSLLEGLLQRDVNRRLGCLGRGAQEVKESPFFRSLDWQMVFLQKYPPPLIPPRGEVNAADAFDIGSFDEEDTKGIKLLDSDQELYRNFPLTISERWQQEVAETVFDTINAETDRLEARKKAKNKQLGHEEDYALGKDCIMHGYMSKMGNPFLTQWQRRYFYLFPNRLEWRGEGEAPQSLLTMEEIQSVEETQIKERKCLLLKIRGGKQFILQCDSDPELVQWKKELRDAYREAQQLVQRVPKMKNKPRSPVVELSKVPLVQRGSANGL
Beta-2 adrenergic receptor (Homo sapiens), sequence (P07550 whole entry, looked up): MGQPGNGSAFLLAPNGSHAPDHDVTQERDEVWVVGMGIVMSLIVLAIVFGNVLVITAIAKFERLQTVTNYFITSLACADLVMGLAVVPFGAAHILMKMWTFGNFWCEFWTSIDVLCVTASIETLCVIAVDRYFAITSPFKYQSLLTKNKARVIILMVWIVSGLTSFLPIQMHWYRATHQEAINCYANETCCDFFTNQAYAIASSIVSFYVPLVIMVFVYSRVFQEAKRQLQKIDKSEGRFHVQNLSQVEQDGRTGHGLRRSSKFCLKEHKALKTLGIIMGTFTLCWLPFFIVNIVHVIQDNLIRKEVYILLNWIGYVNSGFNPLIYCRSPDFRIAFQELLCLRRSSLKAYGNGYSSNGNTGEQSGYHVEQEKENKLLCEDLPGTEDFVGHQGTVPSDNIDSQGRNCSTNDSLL
Lethal factor (Bacillus anthracis), sequence (P15917 whole entry, looked up): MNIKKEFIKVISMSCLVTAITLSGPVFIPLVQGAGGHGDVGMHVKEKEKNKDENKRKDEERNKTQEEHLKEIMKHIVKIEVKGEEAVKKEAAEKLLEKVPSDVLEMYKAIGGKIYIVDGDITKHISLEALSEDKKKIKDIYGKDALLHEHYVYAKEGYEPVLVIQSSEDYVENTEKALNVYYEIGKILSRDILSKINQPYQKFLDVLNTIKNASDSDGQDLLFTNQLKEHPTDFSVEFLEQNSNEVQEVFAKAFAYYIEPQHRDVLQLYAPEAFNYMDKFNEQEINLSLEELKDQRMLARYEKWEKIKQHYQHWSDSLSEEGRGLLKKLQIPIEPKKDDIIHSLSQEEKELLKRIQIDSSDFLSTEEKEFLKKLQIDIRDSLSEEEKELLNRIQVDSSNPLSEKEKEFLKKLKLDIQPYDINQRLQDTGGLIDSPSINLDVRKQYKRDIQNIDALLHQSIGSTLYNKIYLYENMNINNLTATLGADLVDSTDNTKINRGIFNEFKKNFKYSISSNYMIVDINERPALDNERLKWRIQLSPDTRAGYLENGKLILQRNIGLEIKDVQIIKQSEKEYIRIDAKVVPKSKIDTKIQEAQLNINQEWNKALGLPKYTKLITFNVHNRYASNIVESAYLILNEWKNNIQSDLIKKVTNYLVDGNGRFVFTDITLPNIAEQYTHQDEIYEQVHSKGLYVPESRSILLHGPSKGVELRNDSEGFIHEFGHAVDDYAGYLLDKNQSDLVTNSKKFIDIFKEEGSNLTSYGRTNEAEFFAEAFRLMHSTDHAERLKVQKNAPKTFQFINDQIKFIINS
AP-2 complex subunit beta (Homo sapiens), sequence (P63010 whole entry, looked up, one chain of several): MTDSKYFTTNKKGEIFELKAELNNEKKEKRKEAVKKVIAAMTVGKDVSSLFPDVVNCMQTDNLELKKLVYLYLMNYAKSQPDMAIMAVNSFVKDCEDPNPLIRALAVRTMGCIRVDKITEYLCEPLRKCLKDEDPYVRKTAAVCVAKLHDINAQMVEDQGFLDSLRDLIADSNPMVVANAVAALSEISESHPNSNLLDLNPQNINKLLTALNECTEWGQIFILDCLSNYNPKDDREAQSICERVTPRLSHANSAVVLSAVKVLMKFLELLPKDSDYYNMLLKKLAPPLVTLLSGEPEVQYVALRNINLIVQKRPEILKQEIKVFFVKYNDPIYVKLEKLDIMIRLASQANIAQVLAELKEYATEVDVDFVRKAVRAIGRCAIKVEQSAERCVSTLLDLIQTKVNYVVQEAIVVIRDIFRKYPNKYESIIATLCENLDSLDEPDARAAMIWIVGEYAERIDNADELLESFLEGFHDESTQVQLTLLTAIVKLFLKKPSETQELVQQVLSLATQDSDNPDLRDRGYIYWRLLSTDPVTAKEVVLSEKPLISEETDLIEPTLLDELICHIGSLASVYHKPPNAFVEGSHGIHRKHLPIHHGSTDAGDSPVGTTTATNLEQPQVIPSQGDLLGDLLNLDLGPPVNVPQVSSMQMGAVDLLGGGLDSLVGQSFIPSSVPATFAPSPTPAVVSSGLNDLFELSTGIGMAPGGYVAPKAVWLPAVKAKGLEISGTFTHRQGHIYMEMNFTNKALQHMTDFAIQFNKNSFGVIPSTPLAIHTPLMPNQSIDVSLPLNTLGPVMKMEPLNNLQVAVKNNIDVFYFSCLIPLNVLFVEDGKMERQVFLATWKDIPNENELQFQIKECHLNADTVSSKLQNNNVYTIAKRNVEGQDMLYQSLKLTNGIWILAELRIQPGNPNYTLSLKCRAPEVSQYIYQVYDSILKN
Integrin beta-1 (Homo sapiens) + Integrin alpha-4 (Homo sapiens), sequence (P05556 whole entry, looked up): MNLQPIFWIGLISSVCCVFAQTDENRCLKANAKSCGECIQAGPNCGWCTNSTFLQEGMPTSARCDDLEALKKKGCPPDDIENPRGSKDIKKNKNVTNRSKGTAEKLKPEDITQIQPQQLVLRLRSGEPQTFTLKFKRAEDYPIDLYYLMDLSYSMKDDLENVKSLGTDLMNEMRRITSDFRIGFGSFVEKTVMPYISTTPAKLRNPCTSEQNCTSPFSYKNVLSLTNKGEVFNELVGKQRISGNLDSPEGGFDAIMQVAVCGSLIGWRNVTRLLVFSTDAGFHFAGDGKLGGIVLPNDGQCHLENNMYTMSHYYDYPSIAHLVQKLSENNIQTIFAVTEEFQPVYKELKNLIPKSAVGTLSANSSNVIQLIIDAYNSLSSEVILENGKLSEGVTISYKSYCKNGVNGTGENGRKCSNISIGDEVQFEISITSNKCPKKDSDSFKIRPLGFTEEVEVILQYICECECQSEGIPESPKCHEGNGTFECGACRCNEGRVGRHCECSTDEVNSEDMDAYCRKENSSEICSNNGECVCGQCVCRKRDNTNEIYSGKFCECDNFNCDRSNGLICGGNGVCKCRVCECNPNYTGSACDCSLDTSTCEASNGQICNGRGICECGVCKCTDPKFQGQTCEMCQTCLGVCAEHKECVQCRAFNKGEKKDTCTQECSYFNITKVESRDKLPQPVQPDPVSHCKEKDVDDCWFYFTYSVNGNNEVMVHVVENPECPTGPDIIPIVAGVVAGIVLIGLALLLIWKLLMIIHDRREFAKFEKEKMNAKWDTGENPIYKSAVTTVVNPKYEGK
Integrin beta-1 (Homo sapiens) + Integrin alpha-4 (Homo sapiens), sequence (P13612 whole entry, looked up): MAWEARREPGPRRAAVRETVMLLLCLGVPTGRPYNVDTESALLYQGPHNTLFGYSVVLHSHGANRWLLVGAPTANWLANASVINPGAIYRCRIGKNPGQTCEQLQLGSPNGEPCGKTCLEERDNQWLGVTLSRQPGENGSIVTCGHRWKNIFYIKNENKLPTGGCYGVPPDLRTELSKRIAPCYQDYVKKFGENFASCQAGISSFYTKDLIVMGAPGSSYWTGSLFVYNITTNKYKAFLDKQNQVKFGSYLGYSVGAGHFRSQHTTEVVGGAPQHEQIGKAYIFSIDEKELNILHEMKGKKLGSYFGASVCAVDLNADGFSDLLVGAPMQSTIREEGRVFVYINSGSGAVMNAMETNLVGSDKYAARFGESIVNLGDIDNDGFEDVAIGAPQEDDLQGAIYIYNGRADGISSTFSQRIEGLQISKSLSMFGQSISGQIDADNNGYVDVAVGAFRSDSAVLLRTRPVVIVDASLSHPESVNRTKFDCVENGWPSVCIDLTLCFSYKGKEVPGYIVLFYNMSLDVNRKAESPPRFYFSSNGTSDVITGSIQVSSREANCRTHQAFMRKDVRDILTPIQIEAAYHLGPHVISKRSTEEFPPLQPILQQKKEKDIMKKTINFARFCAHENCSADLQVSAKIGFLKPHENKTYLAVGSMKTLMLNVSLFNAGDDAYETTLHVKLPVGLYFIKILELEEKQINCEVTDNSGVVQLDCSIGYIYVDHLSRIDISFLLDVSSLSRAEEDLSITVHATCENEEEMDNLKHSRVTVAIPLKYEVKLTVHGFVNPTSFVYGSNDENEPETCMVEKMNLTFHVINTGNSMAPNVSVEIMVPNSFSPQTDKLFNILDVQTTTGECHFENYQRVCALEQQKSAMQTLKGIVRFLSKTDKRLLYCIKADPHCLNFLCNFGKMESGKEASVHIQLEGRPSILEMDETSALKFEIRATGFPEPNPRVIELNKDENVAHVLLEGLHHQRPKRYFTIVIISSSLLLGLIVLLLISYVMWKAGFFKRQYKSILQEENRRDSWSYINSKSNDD

NCC1(c2ccc3c(c2)OCCO3)CCCC1
60.7%: double positive events [4]
inactive: percent of DMSO control GFP [1] 98.3% | percent response of DMSO control [2] 97.9% | GFP response vs DMSO [3] 89.3% | vesicle binding response [4] 107% | inhibition [5] -51.5% | superoxide response (% of plate) [6] 101% | aptamer binding inhibition [7] 1% | inhibition [8] 6.32% | response [9] -0.06% | binding (% of control) [10] 98.8% | inhibition [11] 0.5% | inhibition [12] -0.6% | inhibition [13] 0.5% | efflux inhibition (fraction of control) [14] 0.06 | inhibition [15] 6% | differentiation response [16] 1.41%

COc1ccc(Cc2nccc3cc(OC)c(OC)cc23)cc1OC
inactive: percent of DMSO control GFP [1] 101% | percent response of DMSO control [2] 94.9% | GFP response vs DMSO [3] 98.7% | vesicle binding response [4] 146% | superoxide response (% of plate) [6] 96% | aptamer binding inhibition [7] 4% | response [17] 20.1% | inhibition [8] -1.6% | response [9] -0.83% | binding (% of control) [10] 108% | inhibition [11] 1.7% | inhibition [12] 0.2% | inhibition [13] 3.7% | inhibition [15] 4% | differentiation response [16] 6.49%
active: efflux inhibition (fraction of control) [14] 0.49
59.9%: double positive events [4]

CC(=O)[C@H]1CC[C@H]2[C@@H]3CC[C@H]4C[C@H](O)CC[C@]4(C)[C@H]3C(=O)C[C@]12C
inactive: percent of DMSO control GFP [1] 100% | percent response of DMSO control [2] 92% | GFP response vs DMSO [3] 106% | vesicle binding response [4] 146% | inhibition [5] 6.29% | superoxide response (% of plate) [6] 110% | aptamer binding inhibition [7] 3% | inhibition [8] 42.5% | response [9] -11.1% | binding (% of control) [10] 99.5% | inhibition [11] 0.8% | inhibition [12] 2.5% | inhibition [13] -1.9% | efflux inhibition (fraction of control) [14] 0.14 | inhibition [15] 5% | differentiation response [16] 46.6%
60.9%: double positive events [4]

C[N+]1(C)CCN(c2ccccc2)CC1
inactive: percent of DMSO control GFP [1] 103% | percent response of DMSO control [2] 107% | GFP response vs DMSO [3] 87.3% | vesicle binding response [4] 172% | inhibition [5] -1.17% | superoxide response (% of plate) [6] 93.3% | aptamer binding inhibition [7] 0% | inhibition [8] -8.27% | response [9] 1.95% | binding (% of control) [10] 100% | inhibition [11] -7.6% | inhibition [12] -1% | inhibition [13] -6.3% | efflux inhibition (fraction of control) [14] -0.2 | inhibition [15] 12% | differentiation response [16] -14.7%
53.4%: double positive events [4]

C[C@@H]1O[C@@H](O[C@H]2C[C@@H](O)[C@]3(CO)[C@H]4[C@H](O)C[C@]5(C)[C@@H](C6=CC(=O)OC6)CC[C@]5(O)[C@@H]4CC[C@]3(O)C2)[C@H](O)[C@H](O)[C@H]1O
inactive: percent of DMSO control GFP [1] 108% | percent response of DMSO control [2] 102% | GFP response vs DMSO [3] 107% | vesicle binding response [4] 183% | inhibition [5] 1.44% | superoxide response (% of plate) [6] 103% | aptamer binding inhibition [7] 7% | response [17] -22.9% | inhibition [8] -1.72% | response [9] 0.97% | binding (% of control) [10] 101% | inhibition [11] 0.6% | inhibition [12] -0.5% | inhibition [13] 0.4% | inhibition [15] 4% | differentiation response [16] 1.91%
69%: double positive events [4]

CC(C)(C)NCC(O)c1cc(Cl)c(N)c(Cl)c1 (stereo unspecified)
60.7%: double positive events [4]
inactive: percent of DMSO control GFP [1] 104% | percent response of DMSO control [2] 97.6% | GFP response vs DMSO [3] 99.1% | vesicle binding response [4] 138% | inhibition [5] -21.2% | superoxide response (% of plate) [6] 94.5% | aptamer binding inhibition [7] -1% | inhibition [8] -12.6% | response [9] 1.54% | binding (% of control) [10] 112% | inhibition [11] 2.9% | inhibition [12] 2.2% | inhibition [13] 6.8% | efflux inhibition (fraction of control) [14] -0.28 | inhibition [15] 2% | differentiation response [16] 17.4%

O=C(O)CCCc1ccc(N(CCCl)CCCl)cc1
63.4%: double positive events [4]
active: efflux inhibition (fraction of control) [14] 0.48
inactive: percent of DMSO control GFP [1] 101% | percent response of DMSO control [2] 98.8% | GFP response vs DMSO [3] 97.4% | vesicle binding response [4] 148% | inhibition [5] 23.1% | superoxide response (% of plate) [6] 93.9% | aptamer binding inhibition [7] 4% | inhibition [8] 1.29% | response [9] -5.67% | binding (% of control) [10] 105% | inhibition [11] -4% | inhibition [12] -2.1% | inhibition [13] -3.4% | inhibition [15] 8% | differentiation response [16] 17.6%

C=CC1CN2CCC1CC2[C@@H](OC(=O)c1ccc(OC)cc1)c1ccnc2ccccc12 (stereo partly specified)
59.2%: double positive events [4]
inactive: percent of DMSO control GFP [1] 96.1% | percent response of DMSO control [2] 107% | GFP response vs DMSO [3] 74.8% | vesicle binding response [4] 222% | inhibition [5] 4.52% | superoxide response (% of plate) [6] 105% | aptamer binding inhibition [7] -2% | response [17] 1.66% | inhibition [8] -4.1% | response [9] -0.74% | binding (% of control) [10] 109% | inhibition [11] 2.8% | inhibition [12] 0.4% | inhibition [13] -2% | efflux inhibition (fraction of control) [14] 0.01 | inhibition [15] 5% | differentiation response [16] -8.19%

O=C1NC(=O)N(CCc2ccc(F)cc2)C(=O)/C1=C/c1cccs1
active: GFP response relative to DMSO [19] 152%
155%: GFP response relative to DMSO ([19]; measured here: mother cell gate response)
94.1%: GFP response vs DMSO [18, 22]
72.8%: GFP response, % of DMSO [20, 22]
85.7%: GFP response, % of DMSO [20, 21]
95%: GFP response vs DMSO [18, 21]
inactive: GFP response vs DMSO [18] 97% | GFP response, % of DMSO [20] 81%
142%: GFP response relative to DMSO ([19]; measured here: daughter cell gate response)
